Data from PubChem BioAssay AID1159580 (chemical genetic matrix, 2015).
Where “and” joins values, the source holds several entries; their conditions need not be identical. Equal values may be shown once. Out of some 5,500 compounds screened, about 2,000 (36%) were called active. Inconclusive results (about 18%) are left out. No stated cut-off is given here; in the data, active means normalized growth mostly below about 0.91 (no sharp cut-off); inconclusive means no clear call, values can overlap the other calls; inactive means mostly above about 0.92. The list shows a part of the results.

Assay: chemical genetic growth profiling, strain panel (AID 1159580);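 further: tested at 20 µM; growth read once vehicle control cultures reached saturation at 30 °C; 1 = growth at the plate median or of vehicle wells; lower values mean less growth of the strain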
Settings: S. cerevisiae deletion strains, growth OD

Measured: normalized growth

CC(C)NNC(=O)c1ccncc1
inactive: locus YAL013W, strain DEP1, active compounds read low 1.01 | locus YAL021C, strain ccr4, active compounds read low 1.02 | locus YAL026C, strain drs2, active compounds read low 1.03 | locus YAL030W, strain snc1, active compounds read low 0.997 | locus YAL040C, strain CLN3, active compounds read low 0.985 | locus YBL061C, strain skt5, active compounds read low 1.01 | locus YBR009C, strain hhf1, active compounds read low 1.01 | locus YBR021W, strain FUR4, active compounds read low 1 | locus YBR023C, strain chs3, active compounds read low 1.01 | locus YBR171W, strain sec66, active compounds read low 1.01 | locus YBR229C, strain ROT2, active compounds read low 1 | locus YBR231C, strain swc5, active compounds read low 1.03 | locus YBR279W, strain paf1, active compounds read low 1.01 | locus YCL011C, strain gbp2, active compounds read low 1.02 | locus YCL016C, strain dcc1, active compounds read low 1.01 | locus YCL029C, strain bik1, active compounds read low 1.02 | locus YCL061C, strain MRC1 (second series), active compounds read low 0.986 | locus YCL069W, strain vba3, active compounds read low 1.02 | locus YCR088W, strain abp1, active compounds read low 1.02 | locus YDL005C, strain med2, active compounds read low 1 | locus YDL035C, strain GPR1, active compounds read low 1.01 | locus YDL040C, strain nat1, active compounds read low 1 | locus YDL074C, strain BRE1, active compounds read low 1.02 | locus YDL101C, strain DUN1, active compounds read low 1 | locus YDL134C, strain PPH21, active compounds read low 1.01 | locus YDL185W, strain tfp1, active compounds read low 1.01 | locus YDL192W, strain arf1, active compounds read low 1.02 | locus YDR001C, strain nth1, active compounds read low 1 | locus YDR069C, strain doa4, active compounds read low 1 | locus YDR101C, strain arx1, active compounds read low 1.01 | locus YDR137W, strain rgp1, active compounds read low 1.01 | locus YDR150W, strain NUM1, active compounds read low 0.994 and 0.996 | locus YDR159W, strain sac3, active compounds read low 0.978 | locus YDR162C, strain NBP2, active compounds read low 1.01 | locus YDR195W, strain ref2 0.961 | locus YDR297W, strain sur2, active compounds read low 1 | locus YDR318W, strain mcm21, active compounds read low 1.02 | locus YDR334W, strain swr1, active compounds read low 1.03 | locus YDR335W, strain msn5, active compounds read low 1.01 | locus YDR363W, strain ESC2, active compounds read low 1.02 | locus YDR388W, active compounds read low 1.01 | locus YDR392W, strain spt3, active compounds read low 1.03 | locus YDR502C, strain sam2, active compounds read low 1.01 | locus YEL003W, strain gim4, active compounds read low 1 | locus YEL037C, strain rad23, active compounds read low 1.02 | locus YEL061C, strain CIN8 (second series), active compounds read low 1.01 | locus YEL061C, strain CIN8, active compounds read low 1 | locus YER002W, strain NOP16, active compounds read low 1.01 | locus YER015W, strain faa2, active compounds read low 1.02 | locus YER016W, strain bim1, active compounds read low 1.01 | locus YER110C, active compounds read low 1.02 | locus YER111C, strain swi4, active compounds read low 0.999 | locus YER155C, strain BEM2 (second series), active compounds read low 1.04 | locus YER155C, strain BEM2, active compounds read low 1 | locus YER167W, strain BCK2, active compounds read low 1.01 | locus YFR010W, strain ubp6, active compounds read low 1.02 | locus YGL078C, strain dbp3, active compounds read low 1.02 | locus YGL086W, strain mad1, active compounds read low 1.01 | locus YGL167C, strain pmr1, active compounds read low 0.996 | locus YGL173C, strain kem1, active compounds read low 1.03 | locus YGL227W, strain vid30, active compounds read low 0.998 | locus YGL240W, strain doc1, active compounds read low 1.01 | locus YGL248W, strain PDE1, active compounds read low 0.996 | locus YGL253W, strain hxk2, active compounds read low 1.03 | locus YGR078C, strain PAC10, active compounds read low 1.01 | locus YGR135W, strain pre9, active compounds read low 1.01 | locus YGR229C, strain SMI1, active compounds read low 1 and 0.992 | locus YGR252W, strain gcn5, active compounds read low 1.05 | locus YHR013C, strain ard1, active compounds read low 1.02 | locus YHR027C, strain rpn1, active compounds read low 1.01 | locus YHR030C, strain SLT2, active compounds read low 1 | locus YHR079C, strain IRE1 (second series), active compounds read low 1.02 | locus YHR094C, strain hxt1, active compounds read low 1.01 | locus YHR129C, strain ARP1, active compounds read low 1 | locus YHR142W, strain chs7, active compounds read low 1.03 | locus YHR200W, strain rpn10, active compounds read low 1.02 | locus YIL066C, strain RNR3, active compounds read low 1.02 | locus YIL073C, strain SPO22, active compounds read low 1.04 | locus YIL125W, strain kgd1, active compounds read low 1.01 | locus YIR030C, strain dcg1, active compounds read low 1.02 | locus YJL092W, strain hpr5, active compounds read low 1.01 | locus YJL095W, strain BCK1 (second series), active compounds read low 1.02 | locus YJL095W, strain BCK1, active compounds read low 1.02 | locus YJL115W, strain asf1, active compounds read low 0.988 | locus YJL129C, strain trk1, active compounds read low 0.998 | locus YJL134W, strain LCB3, active compounds read low 1.01 | locus YJL154C, strain vps35, active compounds read low 1.01 | locus YJL164C, strain tpk1, active compounds read low 1.01 | locus YJL166W, strain qcr8, active compounds read low 1.01 | locus YJL168C, strain set2, active compounds read low 1.02 | locus YJL187C, strain SWE1 (second series), active compounds read low 1.01 | locus YJL187C, strain SWE1, active compounds read low 1.01
